In PMC5700166 one finds binding signal data, which are given here for 14 sequences.

Common to all, as to test: protein-binding microarray (PBM); PBM: ~300 nM protein, 6 mM HEPES pH 7.8, 80 mM KCl, 0.5 mM EDTA, 0.5 mM EGTA, 6% glycerol, 35 ng/ul poly-dIdC, 1% milk, 1 h, room temperature; Ap Aiptasia and Nv Nematostella (sea anemones) / Co Capsaspora / Aq Amphimedon (sponge) / Dm Drosophila / Hu human; RHD is the Rel homology domain; high values mean tight binding
Holding throughout (conditions): dsDNA, one strand shown

The target of experiment [1] is T1, GST-Ap-NF-kB RHD (Exaiptasia pallida (Aiptasia), UniProt A0A913YAJ5 2-422).
T1 sequence: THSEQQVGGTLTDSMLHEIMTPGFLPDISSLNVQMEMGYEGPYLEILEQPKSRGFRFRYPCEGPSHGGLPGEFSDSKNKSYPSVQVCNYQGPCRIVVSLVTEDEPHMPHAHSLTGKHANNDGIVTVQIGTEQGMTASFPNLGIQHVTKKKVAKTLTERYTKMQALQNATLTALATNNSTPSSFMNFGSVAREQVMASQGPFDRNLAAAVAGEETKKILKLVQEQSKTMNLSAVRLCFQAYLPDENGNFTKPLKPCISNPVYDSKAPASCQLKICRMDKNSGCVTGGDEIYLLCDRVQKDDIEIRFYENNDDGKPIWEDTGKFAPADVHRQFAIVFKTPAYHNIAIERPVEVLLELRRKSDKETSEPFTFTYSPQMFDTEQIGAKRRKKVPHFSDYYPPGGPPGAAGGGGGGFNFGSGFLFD

For experiment [2], the target named is T2, GST-Nv-NF-kB (Ser allele) (Nematostella vectensis, UniProt A7UNT2 2-411).
T2 sequence: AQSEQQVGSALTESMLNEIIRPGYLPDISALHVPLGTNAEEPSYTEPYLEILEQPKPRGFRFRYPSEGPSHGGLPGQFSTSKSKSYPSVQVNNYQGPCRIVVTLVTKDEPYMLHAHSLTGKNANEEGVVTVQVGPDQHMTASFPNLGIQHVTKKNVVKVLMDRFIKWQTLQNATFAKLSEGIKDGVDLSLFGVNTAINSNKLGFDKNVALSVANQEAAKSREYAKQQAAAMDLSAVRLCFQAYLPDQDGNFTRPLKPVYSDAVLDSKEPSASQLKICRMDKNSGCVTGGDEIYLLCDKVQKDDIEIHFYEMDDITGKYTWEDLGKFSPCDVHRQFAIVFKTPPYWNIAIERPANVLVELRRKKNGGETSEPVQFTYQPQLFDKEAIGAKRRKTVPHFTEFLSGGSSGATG

For experiment [3], the target named is T3, GST-Co-NF-kB (Capsaspora owczarzaki, UniProt F1ARL5 200-546).
T3 sequence: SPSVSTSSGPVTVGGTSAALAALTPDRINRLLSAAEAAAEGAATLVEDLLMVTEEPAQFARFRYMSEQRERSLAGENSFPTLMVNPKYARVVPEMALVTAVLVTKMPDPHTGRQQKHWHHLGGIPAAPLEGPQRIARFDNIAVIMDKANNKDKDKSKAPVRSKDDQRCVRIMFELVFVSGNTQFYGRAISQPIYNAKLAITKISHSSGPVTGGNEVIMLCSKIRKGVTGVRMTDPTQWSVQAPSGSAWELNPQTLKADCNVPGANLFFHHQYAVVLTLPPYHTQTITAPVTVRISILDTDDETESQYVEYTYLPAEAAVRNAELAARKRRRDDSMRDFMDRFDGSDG

Experiment [4] deals with T4, GST-Dm-Relish (Drosophila melanogaster, UniProt Q94527 99-473).
T4 sequence: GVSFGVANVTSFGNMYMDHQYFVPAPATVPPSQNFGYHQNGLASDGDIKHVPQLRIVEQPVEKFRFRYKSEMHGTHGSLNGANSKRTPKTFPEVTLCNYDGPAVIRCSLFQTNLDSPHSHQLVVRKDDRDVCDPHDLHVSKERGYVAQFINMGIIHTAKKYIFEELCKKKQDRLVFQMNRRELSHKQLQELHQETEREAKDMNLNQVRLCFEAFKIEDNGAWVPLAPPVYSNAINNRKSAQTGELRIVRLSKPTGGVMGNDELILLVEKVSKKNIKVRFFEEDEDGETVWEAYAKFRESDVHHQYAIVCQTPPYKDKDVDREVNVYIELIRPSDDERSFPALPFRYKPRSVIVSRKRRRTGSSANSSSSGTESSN

The target of experiment [5] is T5, GST-Aq-NF-kB (Amphimedon queenslandica, UniProt A9Y5G7 2-389).
T5 sequence: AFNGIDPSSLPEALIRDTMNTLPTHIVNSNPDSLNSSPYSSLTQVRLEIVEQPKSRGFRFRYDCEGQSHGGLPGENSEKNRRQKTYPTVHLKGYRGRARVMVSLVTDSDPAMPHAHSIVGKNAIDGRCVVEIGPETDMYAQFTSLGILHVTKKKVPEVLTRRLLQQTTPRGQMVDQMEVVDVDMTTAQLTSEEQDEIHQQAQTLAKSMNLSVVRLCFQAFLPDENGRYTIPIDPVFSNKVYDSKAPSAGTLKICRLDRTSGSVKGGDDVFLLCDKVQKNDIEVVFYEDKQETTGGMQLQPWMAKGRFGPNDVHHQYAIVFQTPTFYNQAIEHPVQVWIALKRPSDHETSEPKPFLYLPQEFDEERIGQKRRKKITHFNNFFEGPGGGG

“CCGATTAACATCAGGGGGGGATATGATGTTAATCGGGTCTTGATTCGCTTGACGCTGCTG”: the binding signal came out at 6.21 z-score in experiment [1]; 5.63 z-score in experiment [2]; 5.9 z-score in experiment [3]; 4.91 z-score in experiment [4]; 5.29 z-score in experiment [5].

For “CCGATTAACATCAGGCAACCCCATGATGTTAATCGGGTCTTGATTCGCTTGACGCTGCTG”, the binding signal in experiment [1] came out at 1.67 z-score; in experiment [3], 1.23 z-score; in experiment [4], 2.62 z-score; in experiment [5], 1.4 z-score.

“CCGATTAACATCAGTCCCCCCCATGATGTTAATCGGGTCTTGATTCGCTTGACGCTGCTG”: the binding signal was 5.83 z-score in experiment [1]; 3.57 z-score in experiment [2]; 6.28 z-score in experiment [3]; 4.23 z-score in experiment [4]; 4.7 z-score in experiment [5].

As to “CCGATTAACATCAGGGGGGGAACTGATGTTAATCGGGTCTTGATTCGCTTGACGCTGCTG”, the binding signal was determined as 6.55 z-score in experiment [1], 8.33 z-score in experiment [3], 5.17 z-score in experiment [4] and 4.84 z-score in experiment [5].

Take “CCGATTAACATCAAGGGGGGAGGTGATGTTAATCGGGTCTTGATTCGCTTGACGCTGCTG”: the binding signal in experiment [1] is 4.12 z-score; in experiment [2] it was 4.04 z-score; in experiment [3], 5.65 z-score; in experiment [4] it was 3.23 z-score; in experiment [5] it was 4.07 z-score.

“CCGATTAACATCACGGGGGGGGATGATGTTAATCGGGTCTTGATTCGCTTGACGCTGCTG”: the binding signal came out at 6.27 z-score in experiment [1]; 5.38 z-score in experiment [2]; 7.62 z-score in experiment [3]; 5.35 z-score in experiment [4]; 5.29 z-score in experiment [5].

Turning to “CCGATTAACATCAATACCCCCCCTGATGTTAATCGGGTCTTGATTCGCTTGACGCTGCTG”, the binding signal was found to be 6.7 z-score in experiment [1], 6.7 z-score in experiment [3], 5.66 z-score in experiment [4] and 4.66 z-score in experiment [5].

For the sequence “CCGATTAACATCAGGATATCCCATGATGTTAATCGGGTCTTGATTCGCTTGACGCTGCTG”, the binding signal in experiment [1] worked out at 2.32 z-score; in experiment [3], 1.41 z-score; in experiment [4] it was 3 z-score; in experiment [5] it was 2.24 z-score.

Consider “CCGATTAACATCATAGTGAGGGGTGATGTTAATCGGGTCTTGATTCGCTTGACGCTGCTG”, for which the binding signal in experiment [1] worked out at 2.05 z-score; in experiment [3], 1.74 z-score; in experiment [5] it was 1.09 z-score.

On to “CCGATTAACATCACGGATATCCCTGATGTTAATCGGGTCTTGATTCGCTTGACGCTGCTG”, for which the binding signal turned out to be 1.57 z-score in experiment [1], 1.15 z-score in experiment [3], 2.04 z-score in experiment [4] and 2.76 z-score in experiment [5].

Consider “CCGATTAACATCACGGTACGGGGTGATGTTAATCGGGTCTTGATTCGCTTGACGCTGCTG”, for which the binding signal in experiment [1] was determined as 2.02 z-score; in experiment [3], 2.2 z-score; in experiment [4] it was 1.48 z-score; in experiment [5] it was 1.51 z-score.

“CCGATTAACATCAGGGGGGGAGATGATGTTAATCGGGTCTTGATTCGCTTGACGCTGCTG”: the binding signal came to 5.6 z-score in experiment [1], 8.63 z-score in experiment [3], 3.66 z-score in experiment [4] and 4.59 z-score in experiment [5].

“CCGATTAACATCACGGACACCCCTGATGTTAATCGGGTCTTGATTCGCTTGACGCTGCTG”: the binding signal in experiment [1] was 1.65 z-score; in experiment [3], 1.34 z-score; in experiment [4] it was 1.95 z-score; in experiment [5], 2.16 z-score.

As to “CCGATTAACATCACCGGAATTCCTGATGTTAATCGGGTCTTGATTCGCTTGACGCTGCTG”, the binding signal was determined as 1.13 z-score in experiment [1], 1.36 z-score in experiment [3], 3.45 z-score in experiment [4] and 2.36 z-score in experiment [5].
